Measured values from PubChem BioAssay (EPA / NIEHS).
Some structures have more than one record in an assay (separate samples or runs), and their calls can disagree. The source made the active and inactive calls. Rule for the calls: active = hit-call score of the fitted dose curve at least 0.9, where 1 is the maximum; inactive = score below 0.9.

Assay: ATG_Oct_MLP_CIS: Attagene CIS-FACTORIAL HepG2 Assay for human Octamer-Binding Transcription Factor (Oct) (AID 2282993)
Conditions: HepG2 Attagene cis-factorial Oct reporter, mRNA; actives raise or lower the signal
Description: ATG_CIS is a cell-based, multiplexed-readout assay that uses HepG2, a human liver cell line, with measurements taken at 24 hours after chemical dosing in a 24-well plate.ATG_Oct_MLP_CIS is one of 52 assay component(s) measured or calculated from the ATG_CIS assay. It is designed to make measurements of mRNA induction, a form of inducible reporter, as detected with fluorescence intensity signals by Reverse transcription polymerase chain reaction (RT-PCR) and Capillary electrophoresis technology.Data from the assay component ATG_Oct_MLP_CIS was analyzed into 1 assay endpoint. This assay endpoint, ATG_Oct_MLP_CIS, was analyzed with bidirectional fitting relative to DMSO as the negative control and baseline of activity. Using a type of inducible reporter, measures of mRNA for gain or loss-of-signal activity can be used to understand the reporter gene at the transcription factor-level as they relate to the gene POU2F1. Furthermore, this assay endpoint can be referred to as a primary readout, because this assay has produced multiple assay endpoints where this one serves a reporter gene function. To generalize the intended target to other relatable targets, this assay endpoint is annotated to the dna binding intended target family, where the subfamily is POU domain protein.
Human liver HepG2 cells are transiently transfected with multiple reporter transcription units (MRTUs) in 6-well plates using FuGene 6 reagent (Roche; 3 ml FuGene/1 mg DNA). The MRTU constructs are regulated by a cis-regulating element (promoter). […] A major difference between the CIS and TRANS system is that in CIS activities of endogenous TFs are measured, whereas the TRANS assay evaluates changes in activities of exogenous, chimeric NR-Gal4 proteins. […] At the end of 24 hour incubation, total RNA was isolated using TriZol reagent (Invitrogen). The isolated RNA is then reverse-transcribed using oligo(dT) primer and Mo-MLV reverse transcriptase (Invitrogen) with DNAse I (Ambion) treatment for 30 min. The one-tenth of the produced cDNA was amplified by PCR using Taq DNA polymerase (Invitrogen) and two reporter sequence-specific primers. The PCR products were fluorescently labeled by primer extension with 6-arboxyfluorescein (6-FAM) 5'-labeled reporter sequence-specific primer (2 min at 95 C, 20 s at 68 C and 10 min at 72 C) and these products were digested with 5U of HpaI (New England Biolabs) for 2h at 37 C. The fragments were purified using Qiaquick PCR columns (Qiagen), analyzed on an ABI 3130xL genetic analyzer (Applied Biosystems) with peak positions identified by using a set of X-rhodamine (ROX)-labeled MapMarker1000 molecular weight standards (BioVentures). The raw capillary electrophoresis data was processed using Attagraph software (Attagene).
With `CC(CO)c1ccccc1` (stereo not given) the outcome was “inactive”.
In the case of `Cc1cc(O)c(C)c(C)c1O`, the outcome is reported as “inactive”.
With `CCCCCC1C(=O)CCC1CC(=O)OC` (stereo not given) the outcome was “inactive”.
With `O=C(O)c1cccc(Cl)n1` the outcome was “inactive”.
For `C=CCOC(=O)/C=C\C(=O)OCC=C`, the outcome was “inactive”.
For `CN1CCc2cccc3c2[C@H]1Cc1ccc(O)c(O)c1-3`, the outcome was “inactive”.
For `CC(=O)OC(C)(C)C1CC=C(C)CC1` (stereo not given), the outcome was “inactive”.
With `C#C[C@]1(O)CC[C@H]2[C@@H]3CCc4cc(O)ccc4[C@H]3CC[C@@]21C` the outcome was “inactive” and the AC50 was 27.1 µM (active) [middle of 4 runs].
With `CC(=O)c1ccc2ccccc2c1` the outcome was “inactive”.
With `CC(C)(C)c1ccc(S)cc1` the outcome was “inactive”.
For `CCCCCC1CCC(=O)O1` (stereo not given), the outcome was “inactive”.
In the case of `CC1=CC(C)C(C=O)C(C)C1` (stereo not given) (tested in a mixture with another compound), the outcome is reported as “inactive”.
For `CCCCCCC(C)O` (stereo not given), the outcome was “inactive”.
With `CCCOC(=O)CC` the outcome was “inactive”.
For `CCCCCCCCCCCCN1CCOCC1`, the AC50 was 45.4 µM (active).
With `CC(CO)(CO)[N+](=O)[O-]` the outcome was “inactive”.
For `C1CCCNCC1`, the outcome was “inactive”.
For `O=C(O)CS`, the outcome was “inactive”.
For `CC(=O)CC(=O)N(C)C`, the outcome was “inactive”.
In the case of `CC1=CC[C@@H](C(C)(C)O)CC1`, the outcome is reported as “inactive”.
In the case of `c1ccc(Sc2ccccc2)cc1`, the outcome is reported as “inactive”.
In the case of `CCCCCCCCCCO[C@@H]1O[C@H](CO)[C@@H](O)[C@H](O)[C@H]1O`, the outcome is reported as “inactive”.
In the case of `CCCO[Si](OCCC)(OCCC)OCCC`, the outcome is reported as “inactive”.
With `NS(=O)(=O)c1cc(C(=O)O)c(NCc2ccco2)cc1Cl` the outcome was “inactive”.
In the case of `N#CCCNCCC#N`, the outcome is reported as “inactive”.
For `CC(=O)c1cccnc1`, the outcome was “inactive”.
For `CC(=O)C1C(=O)C=C(C)OC1=O` (stereo not given), the outcome was “inactive”.
For `C=CC(=O)OCC(CO)(COC(=O)C=C)COC(=O)C=C`, the outcome was “inactive”.
With `C=C(C)C(N)=O` the outcome was “inactive”.
With `Cc1cccc(O)c1` the outcome was “inactive”.
For `C=CCOCC(O)CO` (stereo not given), the outcome was “inactive”.
For `COC(=O)C(C)Oc1ccc(Oc2ncc(C(F)(F)F)cc2Cl)cc1` (stereo not given), the outcome was “inactive”.
In the case of `CC(C)N(c1ccccc1)C(C)C`, the outcome is reported as “inactive”.
In the case of `CCCCCc1cccc(=O)o1`, the outcome is reported as “inactive”.
With `Cc1ccccc1S` the AC50 was 98.5 µM (active).
In the case of `CC(C)=CC(=O)O`, the outcome is reported as “inactive”.
In the case of `CC1=C(C=O)C(C)(C)CCC1`, the outcome is reported as “inactive”.
In the case of `CCC=C(C)C=O`, the outcome is reported as “inactive”.
With `CCCC(O)C(CC)CO` (stereo not given) the outcome was “inactive”.
